# Assay results taken from PubChem BioAssay (EPA / NIEHS).
# Records with an inconclusive call do not appear. The source made the active and inactive calls. The calls were made as follows: active = hit-call score of the fitted dose curve at least 0.9, where 1 is the maximum; inconclusive = response in the unintended direction; inactive = score below 0.9.
# Molecular target: zebrafish Thyroid Hormone Receptor beta (TRb), thrb (gene 30607) (UniProt Q9PVE4)
# Experiment: ATG_zfTRb_XSP1: Attagene TRANS-FACTORIAL Multi-Species (XSP1) HepG2 Assay for zebrafish Thyroid Hormone Receptor beta (TRb) (AID 2283809)
# Method: ATG_XSP1_multi-species_TRANS is a cell-based, multiplexed assay created by modifying the existing Attagene TRANS-FACTORIAL system to include a panel of nuclear receptors from some or all the following species: human (Homo sapiens), mouse (Mus musculus), frog (Xenopus laevis), zebrafish (Danio rerio), chicken (Gallus gallus), and turtle (Chrysemys picta). The ECOTOX-FACTORIAL format uses HepG2, a human liver cell line, with measurements taken at 24 hours after chemical dosing in a 24-well plate. Xsp1 included 3 nM 6-alpha-fluorotestosterone to partially stimulate the androgen receptor.ATG_zfTRb_XSP1 is one of 29 assay components measured or calculated from the ATG_XSP1_multi-species_TRANS assay. It is designed to make measurements of mRNA induction, a form of inducible reporter, as detected with fluorescence intensity signals by Reverse transcription polymerase chain reaction (RT-PCR) and Capillary electrophoresis technology.The assay endpoint ATG_zfTRb_XSP1 was analyzed in the positive analysis fitting direction relative to DMSO as the negative control and baseline of activity. Using a type of inducible reporter, measures of mRNA for gain-of-signal activity can be used to understand the reporter gene at the transcription factor-level as they relate to the gene TR. Furthermore, this assay endpoint can be referred to as a primary readout, because this assay has produced multiple assay endpoints where this one serves a reporter gene function. To generalize the intended target to other relatable targets, this assay endpoint is annotated to the nuclear receptor intended target family, where the subfamily is non-steroidal.
# Human liver HepG2 cells are transiently transfected with multiple reporter transcription units (MRTUs) in 6-well plates using FuGene 6 reagent (Roche; 3 ml FuGene/1 mg DNA). The MRTU constructs are regulated by a cis-regulating element (promoter). […] A major difference between the CIS and TRANS system is that in CIS activities of endogenous TFs are measured, whereas the TRANS assay evaluates changes in activities of exogenous, chimeric NR-Gal4 proteins. […] At the end of 24 hour incubation, total RNA was isolated using TriZol reagent (Invitrogen). The isolated RNA is then reverse-transcribed using oligo(dT) primer and Mo-MLV reverse transcriptase (Invitrogen) with DNAse I (Ambion) treatment for 30 min. The one-tenth of the produced cDNA was amplified by PCR using Taq DNA polymerase (Invitrogen) and two reporter sequence-specific primers. The PCR products were fluorescently labeled by primer extension with 6-arboxyfluorescein (6-FAM) 5'-labeled reporter sequence-specific primer (2 min at 95 C, 20 s at 68 C and 10 min at 72 C) and these products were digested with 5U of HpaI (New England Biolabs) for 2h at 37 C. The fragments were purified using Qiaquick PCR columns (Qiagen), analyzed on an ABI 3130xL genetic analyzer (Applied Biosystems) with peak positions identified by using a set of X-rhodamine (ROX)-labeled MapMarker1000 molecular weight standards (BioVentures). The raw capillary electrophoresis data was processed using Attagraph software (Attagene).
# zebrafish Thyroid Hormone Receptor beta (TRb), thrb (gene 30607), sequence (Q9PVE4 whole entry, looked up): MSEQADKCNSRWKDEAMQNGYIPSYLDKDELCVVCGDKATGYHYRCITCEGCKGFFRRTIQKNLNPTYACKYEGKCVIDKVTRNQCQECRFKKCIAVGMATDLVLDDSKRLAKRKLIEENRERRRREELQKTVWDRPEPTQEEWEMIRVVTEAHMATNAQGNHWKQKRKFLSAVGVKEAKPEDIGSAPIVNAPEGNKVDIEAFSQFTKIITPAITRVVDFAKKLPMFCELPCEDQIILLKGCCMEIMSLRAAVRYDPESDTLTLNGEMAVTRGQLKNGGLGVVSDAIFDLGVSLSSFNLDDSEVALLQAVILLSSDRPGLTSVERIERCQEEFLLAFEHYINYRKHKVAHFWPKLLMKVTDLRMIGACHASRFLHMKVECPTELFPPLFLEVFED
Compound,AC50,outcome
CCOP(=S)(OCC)SCn1c(=O)oc2cc(Cl)ccc21,49.8 µM (active),–
CO/C=C(/C(=O)OC)c1ccccc1Oc1cc(Oc2ccccc2C#N)ncn1,–,inactive
C#CCOS(=O)OC1CCCCC1Oc1ccc(C(C)(C)C)cc1 (stereo not drawn),–,inactive
CC(C)(C)c1ccc(CSc2cnn(C(C)(C)C)c(=O)c2Cl)cc1,–,inactive
C=CC1(C)OC(=O)N(c2cc(Cl)cc(Cl)c2)C1=O (stereo not drawn),51.6 µM (active),–
CCCCOC(=O)c1ccccc1C(=O)OCCCC,–,inactive
CCCCC(CC)COC(=O)c1ccccc1C(=O)OCC(CC)CCCC (stereo not drawn),100 µM (active),–
CON(C)C(=O)Nc1ccc(Cl)c(Cl)c1,–,inactive
CC(C)Oc1cc(-n2nc(C(C)(C)C)oc2=O)c(Cl)cc1Cl,–,inactive
COP(=S)(OC)Oc1nc(Cl)c(Cl)cc1Cl,–,inactive
CCCN(CCC)c1c([N+](=O)[O-])cc(S(N)(=O)=O)cc1[N+](=O)[O-],9.16 µM (active),–
COc1ccc(C(c2ccc(OC)cc2)C(Cl)(Cl)Cl)cc1,–,inactive
COC(=O)N(OC)c1ccccc1COc1ccn(-c2ccc(Cl)cc2)n1,–,inactive
